Our source for the inhibition values is ChEMBL document CHEMBL1961873, “Compounds: GSK PKIS; Assays: Nanosyn kinase panel” (2012).

Assay [1] deals with Tyrosine-protein kinase SYK (Homo sapiens) (UniProt P43405). To be noted: at 1 µM.
Assay [2] has as its target T1, Tyrosine-protein kinase Tec (Homo sapiens) (UniProt P42680).
T1 sequence (whole entry): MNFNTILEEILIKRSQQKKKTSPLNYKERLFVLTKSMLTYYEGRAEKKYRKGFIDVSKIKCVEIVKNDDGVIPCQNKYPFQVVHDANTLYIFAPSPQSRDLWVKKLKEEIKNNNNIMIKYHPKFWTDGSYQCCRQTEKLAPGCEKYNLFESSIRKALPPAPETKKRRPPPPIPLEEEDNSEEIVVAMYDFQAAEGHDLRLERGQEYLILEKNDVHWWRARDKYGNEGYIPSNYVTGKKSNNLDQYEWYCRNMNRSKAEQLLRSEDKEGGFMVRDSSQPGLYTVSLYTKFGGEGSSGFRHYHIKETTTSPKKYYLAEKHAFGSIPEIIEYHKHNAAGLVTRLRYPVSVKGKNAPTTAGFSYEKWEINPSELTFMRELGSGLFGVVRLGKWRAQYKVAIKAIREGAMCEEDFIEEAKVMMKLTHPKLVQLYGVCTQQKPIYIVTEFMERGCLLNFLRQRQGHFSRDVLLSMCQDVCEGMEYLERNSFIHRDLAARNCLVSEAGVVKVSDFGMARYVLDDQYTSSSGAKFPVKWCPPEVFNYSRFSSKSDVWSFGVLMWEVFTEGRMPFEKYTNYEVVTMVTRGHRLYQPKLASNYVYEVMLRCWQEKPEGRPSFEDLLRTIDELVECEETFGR
As to conditions: at 0.1 µM.

The target in assay [3] is T1, Tyrosine-protein kinase Tec (Homo sapiens). To be noted: at 1 µM.
In assay [4] the target is Angiopoietin-1 receptor (Homo sapiens) (UniProt Q02763). As to conditions: at 0.1 µM.
For assay [5] the target is unchanged. To be noted: at 1 µM.
Assay [6] deals with T2, Non-receptor tyrosine-protein kinase TNK1 (Homo sapiens) (UniProt Q13470).
T2 sequence (whole entry): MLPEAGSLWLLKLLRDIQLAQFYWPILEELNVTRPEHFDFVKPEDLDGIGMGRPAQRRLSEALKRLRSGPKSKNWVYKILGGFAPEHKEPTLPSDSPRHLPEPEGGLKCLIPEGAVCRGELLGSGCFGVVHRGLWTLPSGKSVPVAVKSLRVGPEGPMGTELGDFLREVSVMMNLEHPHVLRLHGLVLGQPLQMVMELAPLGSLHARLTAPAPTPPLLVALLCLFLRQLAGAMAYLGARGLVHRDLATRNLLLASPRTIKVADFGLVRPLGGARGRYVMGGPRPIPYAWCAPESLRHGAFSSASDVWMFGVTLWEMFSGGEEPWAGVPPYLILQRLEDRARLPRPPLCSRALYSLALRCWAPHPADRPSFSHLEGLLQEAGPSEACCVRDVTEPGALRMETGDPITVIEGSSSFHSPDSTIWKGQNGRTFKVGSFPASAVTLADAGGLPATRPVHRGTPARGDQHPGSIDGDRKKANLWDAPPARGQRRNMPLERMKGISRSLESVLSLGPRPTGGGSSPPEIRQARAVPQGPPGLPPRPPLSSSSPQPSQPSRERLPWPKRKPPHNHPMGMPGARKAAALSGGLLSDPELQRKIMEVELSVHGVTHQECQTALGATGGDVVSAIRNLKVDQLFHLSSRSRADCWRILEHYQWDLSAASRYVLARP
As to conditions: at 0.1 µM.

Assay [7] deals with T2, Non-receptor tyrosine-protein kinase TNK1 (Homo sapiens). As to conditions: at 1 µM.
The target of assay [8] is Activated CDC42 kinase 1 (Homo sapiens) (UniProt Q07912). To be noted: at 0.1 µM.
The target is the same in assay [9]. As to conditions: at 1 µM.
The target of assay [10] is High affinity nerve growth factor receptor (Homo sapiens) (UniProt P04629). As to conditions: at 0.1 µM.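 Note: each value is a mean of replicate percent inhibition readings against TRKA kinase.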
Chain of High affinity nerve growth factor receptor (Homo sapiens) (P04629 33-796 limits assumed): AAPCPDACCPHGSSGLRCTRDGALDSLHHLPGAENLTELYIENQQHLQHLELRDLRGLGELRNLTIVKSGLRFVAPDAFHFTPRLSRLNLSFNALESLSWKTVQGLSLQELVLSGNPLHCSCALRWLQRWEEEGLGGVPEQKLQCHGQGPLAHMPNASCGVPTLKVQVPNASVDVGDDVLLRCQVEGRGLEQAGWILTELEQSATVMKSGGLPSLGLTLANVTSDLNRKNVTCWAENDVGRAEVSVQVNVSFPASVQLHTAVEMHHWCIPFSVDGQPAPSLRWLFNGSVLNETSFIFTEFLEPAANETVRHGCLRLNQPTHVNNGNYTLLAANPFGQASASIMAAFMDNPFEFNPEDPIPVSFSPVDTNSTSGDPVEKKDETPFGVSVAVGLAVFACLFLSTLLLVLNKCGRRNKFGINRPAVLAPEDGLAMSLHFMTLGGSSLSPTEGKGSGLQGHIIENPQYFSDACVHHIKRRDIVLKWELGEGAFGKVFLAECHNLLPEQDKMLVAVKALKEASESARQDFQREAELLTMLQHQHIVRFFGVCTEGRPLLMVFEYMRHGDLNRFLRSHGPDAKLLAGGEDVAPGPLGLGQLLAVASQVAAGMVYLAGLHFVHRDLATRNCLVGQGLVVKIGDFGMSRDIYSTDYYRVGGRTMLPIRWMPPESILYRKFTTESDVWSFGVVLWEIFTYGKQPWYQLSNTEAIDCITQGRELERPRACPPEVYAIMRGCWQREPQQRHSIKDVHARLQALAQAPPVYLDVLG

Chain of Activated CDC42 kinase 1 (Homo sapiens) (Q07912 whole entry, looked up): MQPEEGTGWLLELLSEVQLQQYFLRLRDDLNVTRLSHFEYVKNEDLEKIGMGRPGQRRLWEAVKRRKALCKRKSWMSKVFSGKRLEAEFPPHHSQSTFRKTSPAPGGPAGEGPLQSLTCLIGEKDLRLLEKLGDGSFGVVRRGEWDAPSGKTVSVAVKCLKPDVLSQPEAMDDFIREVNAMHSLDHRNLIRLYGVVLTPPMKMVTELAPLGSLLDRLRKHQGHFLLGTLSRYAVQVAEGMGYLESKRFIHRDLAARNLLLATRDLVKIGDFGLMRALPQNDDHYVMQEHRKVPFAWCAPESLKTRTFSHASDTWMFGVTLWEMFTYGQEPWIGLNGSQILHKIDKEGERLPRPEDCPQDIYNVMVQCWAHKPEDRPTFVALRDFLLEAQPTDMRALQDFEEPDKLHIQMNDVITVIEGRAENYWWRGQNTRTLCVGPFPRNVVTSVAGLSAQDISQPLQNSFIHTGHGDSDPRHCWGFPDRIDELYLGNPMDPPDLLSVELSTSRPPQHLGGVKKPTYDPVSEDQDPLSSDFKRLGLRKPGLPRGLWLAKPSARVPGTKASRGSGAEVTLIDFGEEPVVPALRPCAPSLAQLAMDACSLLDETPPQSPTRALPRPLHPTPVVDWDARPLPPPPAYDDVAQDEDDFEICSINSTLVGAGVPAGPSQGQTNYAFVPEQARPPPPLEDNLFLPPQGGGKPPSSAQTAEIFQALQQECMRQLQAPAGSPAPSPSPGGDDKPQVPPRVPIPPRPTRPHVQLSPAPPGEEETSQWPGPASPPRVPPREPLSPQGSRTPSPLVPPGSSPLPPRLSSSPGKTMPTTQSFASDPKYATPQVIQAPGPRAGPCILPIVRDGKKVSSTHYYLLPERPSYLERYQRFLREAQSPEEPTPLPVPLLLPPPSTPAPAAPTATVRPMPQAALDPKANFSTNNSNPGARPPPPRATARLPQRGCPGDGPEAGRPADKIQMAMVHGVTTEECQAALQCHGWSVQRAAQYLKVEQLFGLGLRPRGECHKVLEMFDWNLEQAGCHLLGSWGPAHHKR
Chain of Angiopoietin-1 receptor (Homo sapiens) (Q02763 whole entry): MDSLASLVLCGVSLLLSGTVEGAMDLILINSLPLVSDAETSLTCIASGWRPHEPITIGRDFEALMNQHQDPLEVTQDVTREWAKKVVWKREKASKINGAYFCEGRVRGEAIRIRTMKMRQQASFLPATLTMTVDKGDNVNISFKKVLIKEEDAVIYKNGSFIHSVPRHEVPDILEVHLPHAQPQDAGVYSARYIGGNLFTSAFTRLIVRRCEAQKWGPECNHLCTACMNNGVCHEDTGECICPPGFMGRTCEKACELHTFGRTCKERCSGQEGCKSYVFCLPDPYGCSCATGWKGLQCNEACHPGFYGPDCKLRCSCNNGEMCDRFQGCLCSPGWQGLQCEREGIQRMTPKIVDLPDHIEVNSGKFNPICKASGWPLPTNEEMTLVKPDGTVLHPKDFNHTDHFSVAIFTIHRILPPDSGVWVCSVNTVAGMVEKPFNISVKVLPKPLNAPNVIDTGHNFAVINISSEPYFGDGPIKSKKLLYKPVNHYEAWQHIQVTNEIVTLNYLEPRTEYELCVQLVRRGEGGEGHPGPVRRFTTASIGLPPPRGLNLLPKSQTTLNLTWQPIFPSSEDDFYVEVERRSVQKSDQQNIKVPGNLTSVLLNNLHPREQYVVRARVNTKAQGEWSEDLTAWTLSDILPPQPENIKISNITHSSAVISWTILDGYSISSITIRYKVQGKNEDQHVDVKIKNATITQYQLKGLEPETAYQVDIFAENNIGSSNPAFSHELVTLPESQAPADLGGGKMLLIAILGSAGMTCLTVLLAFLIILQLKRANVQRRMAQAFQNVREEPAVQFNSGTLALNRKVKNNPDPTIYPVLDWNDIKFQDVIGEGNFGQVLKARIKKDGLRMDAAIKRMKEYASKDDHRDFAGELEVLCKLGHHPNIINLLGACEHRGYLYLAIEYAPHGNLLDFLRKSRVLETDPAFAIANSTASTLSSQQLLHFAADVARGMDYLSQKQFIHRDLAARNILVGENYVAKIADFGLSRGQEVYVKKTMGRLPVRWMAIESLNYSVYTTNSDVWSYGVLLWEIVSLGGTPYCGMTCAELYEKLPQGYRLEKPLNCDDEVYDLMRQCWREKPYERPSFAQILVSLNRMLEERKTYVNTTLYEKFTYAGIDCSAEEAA

As a reminder, the inhibition is the relative decrease from the control value, in per cent. As for `COc1cc2ncn(-c3cc(O[C@H](C)c4ccccc4Cl)c(C(N)=O)s3)c2cc1OC`, the inhibition in assay [1] was -0.3%; in assay [2], 5.59%; in assay [3], 19.3%; in assay [4] it was 12.7%; in [5], 41.7%; in assay [6], 17.7%. Also, the inhibition was found to be 70.8% in assay [7], 6.31% in assay [8], 28.2% in [9] and 1.31% in [10].

With `Cc1ccc(C(=O)NC2CCCCC2)cc1-c1ccc(C(=O)NCC2CC2)cc1`, the inhibition in assay [1] was determined as 0.52%; in assay [2], 4.18%; in [3], 5.66%; in [4], 1.79%; in assay [5] it was 4.17%; in [6], 0.56%. In addition, the inhibition was -2.52% in [7], 2.3% in assay [8], 4.5% in [9] and 2.3% in [10].

Consider `c1cnn2ncc(-c3ccnc(Nc4ccc5c(c4)OCCO5)n3)c2c1`, for which the inhibition was determined as 13.2% in assay [1]; 6.85% in assay [2]; 19.8% in assay [3]; 3.72% in [4]; 20.5% in assay [5]; 18.1% in assay [6]. The inhibition in assay [7] came to 64.5%; in assay [8], 3.29%; in assay [9], 21.7%; in assay [10] it was 5.45%.

For the compound `COc1cc2ncn(-c3cc(O[C@@H](C)c4ccccc4Cl)c(C(N)=O)s3)c2cc1OC`, the inhibition was -4.6% in assay [1]; 1.7% in assay [2]; 7.65% in assay [3]; 4.95% in [4]; 24.2% in assay [5]; 33.8% in assay [6]. The inhibition in [7] was determined as 79.5%; in assay [8], 3.06%; in [9] it was 6.07%; in assay [10] it was 1.91%.

In the case of `NC(=O)c1ccc(-c2nc(-c3ccccn3)c(-c3ccc4c(c3)OCO4)[nH]2)cc1`, the inhibition in [1] worked out at 0.21%; in assay [2] it was 3.16%; in [3], 2.63%; in assay [4], 5.33%; in [5] it was 5.38%; in assay [6], 1.36%. Further, the inhibition in assay [7] is -0.98%; in [8], 0.29%; in [9], 1.03%; in assay [10], 1.52%.

As to `Nc1ncnc2occ(-c3ccc(NC(=O)Nc4cccc(C(F)(F)F)c4)cc3)c12`, the inhibition in assay [2] came to 1.64%; in assay [3], 5.89%; in [4], 56.4%; in assay [5], 74.4%; in assay [6] it was 7.73%; in assay [7], 52.8%. For the same compound, the inhibition in [8] worked out at 0.8%; in [9], 1.54%; in assay [10], 63.9%.

On to `COc1cc(C)c(NC(=O)CN(C)C)cc1Nc1nc(Nc2cccc(F)c2C(N)=O)c2cc[nH]c2n1`, for which the inhibition in [1] was found to be 0.44%; in assay [2] it was 1.93%; in assay [3], 3.64%; in assay [4] it was 0.55%; in assay [5], 0.17%; in [6], 30.8%. Besides, the inhibition came out at 73.4% in [7], 1.18% in assay [8], 14% in [9] and 2.31% in assay [10].

Take `Cc1nnc(-c2ccc(C)c(-c3ccc(C(=O)Nc4cccc(C#N)c4)cc3)c2)o1`: the inhibition in assay [1] is -0.57%; in assay [2] it was 4.05%; in [3] it was 3.86%; in assay [4], 3.65%; in assay [5], 5.45%; in [6], -0.4%. In addition, the inhibition in assay [7] came out at 5.43%; in assay [8], 0.82%; in assay [9], 2%; in [10], 1.28%.

For `CCn1c(-c2nonc2N)nc2ccncc21`, the inhibition in [1] turned out to be 1.46%; in [2] it was 2.56%; in [3], 3.46%; in [4], 2.16%; in [5], 2.72%; in assay [6], 3.44%. The inhibition in [7] is -5.95%; in assay [8], -0.95%; in assay [9], -2.72%; in [10] it was 0.03%.

Turning to `NS(=O)(=O)c1cccc(-c2ccc3c(NC(=O)C4CC4)n[nH]c3c2)c1`, the inhibition in assay [1] was 0.39%; in [2], -1.67%; in assay [3], -2.6%; in assay [4], 1.65%; in [5] it was 3.55%; in assay [6] it was -2.18%. The inhibition is 2.91% in assay [7], -0.31% in assay [8], 0.27% in assay [9] and 0.7% in [10].

On to `Fc1cccc(COc2ccc(Nc3ncnc4cc(-c5ccc[nH]5)sc34)cc2Cl)c1`, for which the inhibition in [1] was 2.33%; in assay [2], -0.22%; in assay [3], 3.69%; in assay [4], 2.27%; in assay [5], 8.54%; in [6], 1.22%. The inhibition in assay [7] came out at 1.7%; in [8], 0.28%; in [9], 0.88%; in assay [10], 2.39%.

`O=C1NC(=O)C(c2ccc(Cl)cc2)=C1Nc1ccc(Cl)c(C(=O)O)c1`: the inhibition was -0.32% in assay [1]; -1.66% in assay [2]; -1.1% in [3]; -0.19% in assay [4]; 3.01% in [5]; -3.22% in assay [6]. Further, the inhibition in assay [7] is 0.53%; in assay [8] it was -0.36%; in assay [9], -0.48%; in assay [10], 0.44%.

As to `COc1cc2ncn(-c3cc(OCc4ccccc4C(F)(F)F)c(C(N)=O)s3)c2cc1OC`, the inhibition in assay [1] is -7.75%; in assay [2], -1.86%; in assay [3] it was 7.03%; in [4] it was 6.11%; in assay [5], 20.9%; in [6] it was 12.5%. Also, the inhibition in [7] amounted to 59.1%; in assay [8], 0.63%; in [9] it was 6.53%; in assay [10], 2.57%.

Turning to `Nc1nc(-c2ccccn2)c(-c2ccc3ncccc3n2)s1`, the inhibition is -0.74% in [1]; 3.91% in [2]; 7.33% in assay [3]; 2.07% in [4]; 1.68% in [5]; 3.7% in assay [6]. Moreover, the inhibition was found to be 5.67% in assay [7], 2.33% in assay [8], 2.94% in [9] and 3.9% in assay [10].

For `CCn1c(-c2nonc2N)nc2c(N3CCCC3)nccc21`, the inhibition in [1] is 2.9%; in assay [2], -1.85%; in assay [3] it was -3.76%; in assay [4], 0.7%; in [5] it was 0.05%; in assay [6], -3.68%. Moreover, the inhibition was -3.3% in assay [7], -0.78% in [8], -0.6% in assay [9] and 1.23% in assay [10].

For the compound `O=C(Nc1n[nH]c2nc(-c3ccco3)c(Br)cc12)C1CC1`, the inhibition in [1] was -0.45%; in [2], 4.92%; in [3], 9.1%; in assay [4], 7.26%; in [5], 13.7%; in assay [6], 2.22%. In addition, the inhibition in assay [7] is -0.4%; in assay [8], 0.93%; in assay [9], 0.24%; in assay [10], 3.1%.

For the compound `Cc1nn(C)c2cc(N(C)c3ccnc(Nc4cccc(S(N)(=O)=O)c4)n3)ccc12`, the inhibition in [1] is -0.53%; in [2] it was 25.8%; in [3] it was 67.9%; in [4], 10.6%; in assay [5] it was 52.5%; in assay [6], 30%. For the same compound, the inhibition in assay [7] was found to be 80.7%; in [8] it was 0.86%; in assay [9], 10.2%; in assay [10] it was 2.81%.
